Data on 14 compounds can be found in PubChem BioAssay (EPA / NIEHS).

Several values for one entry are separate records, joined by “and”; a condition that tells them apart may be missing. Identical values can stand only once. Results filed as inconclusive are left out. Some structures have more than one record in an assay (separate samples or runs), and their calls can disagree. Activity calls are given as the source filed them. How the source made its calls, unless noted: active means hit-call score of the fitted dose curve at least 0.9, where 1 is the maximum; inconclusive means response in the unintended direction; inactive means score below 0.9.

Read-out in experiment [1]: Thyroid Hormone Responsive (THRSP), THRSP (gene 7069)
Put plainly: LTEA_HepaRG_THRSP: Life Technologies and Expression Analysis (LTEA) Assay for Thyroid Hormone Responsive (THRSP) using HepaRG (AID 2283536; active means hit-call score of the fitted dose curve at least 0.9, where 1 is the maximum; inactive means score below 0.9). The settings on record: mRNA level, 48 h; actives raise or lower the signal. An outline of the steps: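 mRNA induction or loss relative to 0.5% DMSO vehicle was fitted bidirectionally across an eight-point curve whose highest exposure was 100 uM. Human HepaRG liver cells received chemicals in duplicate over 48 h before RNA extraction.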

Read-out in experiment [2]: Cellular tumor antigen p53 (Homo sapiens) (UniProt P04637)
In words: LTEA_HepaRG_TP53: Life Technologies and Expression Analysis (LTEA) Assay for Tumor Protein P53 (TP53) using HepaRG (AID 2283537; active means hit-call score of the fitted dose curve at least 0.9, where 1 is the maximum; inactive means score below 0.9). The settings on record: mRNA level, 48 h; actives raise or lower the signal. An outline of the steps:
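HepaRG, 48 h exposure, top 100 uM, half-log 8-point, 0.5% DMSO vehicle, duplicates. Read: TP53 mRNA by TaqMan qRT-PCR, normalised to ACTB/GAPDH/POLR2A; bidirectional fit vs DMSO.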

Read-out in experiment [3]: UDP glucuronosyltransferase (UGT1A1), UGT1A1 (gene 54658)
In words: LTEA_HepaRG_UGT1A1: Life Technologies and Expression Analysis (LTEA) Assay for UDP glucuronosyltransferase (UGT1A1) using HepaRG (AID 2283538; active means hit-call score of the fitted dose curve at least 0.9, where 1 is the maximum; inactive means score below 0.9). The settings on record: mRNA level, 48 h; actives raise or lower the signal. An outline of the steps: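 Differentiated human HepaRG cells in serum-free induction medium were exposed in duplicate for 48 h to eight half-log concentrations up to 100 uM in 0.5% DMSO. UGT1A1 mRNA was quantified by TaqMan qRT-PCR, normalized to ACTB, GAPDH and POLR2A, and fitted bidirectionally against DMSO.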

Read-out in experiment [4]: UDP glucuronosyltransferase (UGT1A6), UGT1A6 (gene 54578)
In words: LTEA_HepaRG_UGT1A6: Life Technologies and Expression Analysis (LTEA) Assay for UDP glucuronosyltransferase (UGT1A6) using HepaRG (AID 2283539; active means hit-call score of the fitted dose curve at least 0.9, where 1 is the maximum; inactive means score below 0.9). The settings on record: mRNA level, 48 h; actives raise or lower the signal. The method in brief: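 Expression was quantified by TaqMan qRT-PCR on Fluidigm arrays with ACTB/GAPDH/POLR2A normalization and bidirectional fitting against 0.5% DMSO. HepaRG cells (~100,000/well) were treated in duplicate for 48 h at eight half-log concentrations up to 100 uM in serum-free induction medium.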

Experiment [5] can be described thus: LTEA_HepaRG_LDH_cytotoxicity: Cytotoxicity Assessment in the Life Technologies and Expression Analysis (LTEA) Assay (AID 2283563).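 On AC50: LDH activity released into spent culture medium as a marker of cell death.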 An outline of the steps: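 LDH release into culture medium read after 48 h chemical treatment of HepaRG cells. Duplicate wells, eight-point half-log series topping at 100 uM, 0.5% DMSO vehicle and baseline.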
Experiment [6] can be described thus: ATG_XTT_Cytotoxicity: Cytotoxicity Assessment in the Attagene TRANS-FACTORIAL HepG2 Assay (AID 2283584).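 On AC50: cells exposed to compound for 24 h before reading; active means loss of viability signal versus DMSO baseline.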 An outline of the steps:
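Viability endpoint from XTT after 24 h chemical exposure of reporter-transfected human HepG2 liver cells; signal loss fitted relative to DMSO negative control.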

Experiment [7] in a line: TOX21_p53_BLA_p2_viability: Viability Assessment in the Tox21 HCT-116 p53 Agonism Beta-lactamase Assay, Phase 2 (AID 2283591).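 Further: compound exposure lasted 16 h at 37 °C; actives lower the ATP signal meaning cytotoxicity.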 An outline of the steps:
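Cytotoxicity readout: CellTiter-Glo ATP luminescence, 30 min at room temperature, after the beta-lactamase read. Cells were HCT116 exposed 16 h at 37C to compounds pin-transferred at 217-fold dilution from DMSO stocks.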

For experiment [8], the target named is Cellular tumor antigen p53 (Homo sapiens) (UniProt P04637). In words: TOX21_p53_BLA_p2_ratio: Tox21 HCT-116 p53 Agonism Beta-lactamase Assay, Ratio, Phase 2 (AID 2283592). The method in brief:
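Gain-of-signal p53 agonism was scored from the beta-lactamase FRET ratio (460/530 nm, 405 nm excitation) in HCT116 cells treated 16 h at 37C, 5% CO2, with DMSO serving as negative control and baseline.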

Experiment [9] in a line: TOX21_p53_BLA_p3_viability: Viability Assessment in the Tox21 HCT-116 p53 Agonism Beta-lactamase Assay, Phase 3 (AID 2283593).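 Further: cells exposed to compound for 16 h before reading.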 The method in brief:
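Cellular ATP was quantified by CellTiter-Glo luminescence, read after 30 min at room temperature. Beforehand, HCT116 cells (4000/well) received compound 5 h post-seeding, 217-fold diluted from DMSO, then incubated 16 h at 37C.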

Read-out in experiment [10]: X-box binding protein 1 (XBP1), XBP1 (gene 7494)
In words: LTEA_HepaRG_XBP1: Life Technologies and Expression Analysis (LTEA) Assay for X-box binding protein 1 (XBP1) using HepaRG (AID 2283540; active means hit-call score of the fitted dose curve at least 0.9, where 1 is the maximum; inactive means score below 0.9). The settings on record: mRNA level, 48 h; actives raise or lower the signal. The method in brief: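 XBP1 transcript by qRT-PCR (housekeeping-normalized: ACTB, GAPDH, POLR2A) after 48 h chemical treatment of HepaRG cells, 8-point half-log series topping at 100 uM, vehicle 0.5% DMSO. Gain and loss of signal fitted relative to DMSO.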

Sequence of Cellular tumor antigen p53 (Homo sapiens) (P04637 whole entry, looked up): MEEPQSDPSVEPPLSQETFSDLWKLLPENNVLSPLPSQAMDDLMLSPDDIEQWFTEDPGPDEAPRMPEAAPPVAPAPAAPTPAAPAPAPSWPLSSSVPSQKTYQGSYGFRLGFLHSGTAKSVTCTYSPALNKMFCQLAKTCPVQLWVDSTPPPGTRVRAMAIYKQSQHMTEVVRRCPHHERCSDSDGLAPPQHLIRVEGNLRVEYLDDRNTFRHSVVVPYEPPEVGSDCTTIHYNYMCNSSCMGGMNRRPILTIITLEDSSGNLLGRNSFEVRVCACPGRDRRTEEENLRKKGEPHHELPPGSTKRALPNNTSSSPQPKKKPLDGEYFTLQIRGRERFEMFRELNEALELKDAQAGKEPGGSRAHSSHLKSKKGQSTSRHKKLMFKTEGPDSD

As to `C[C@]12CCC(=O)C=C1CC[C@@H]1[C@@H]2CC[C@]2(C)C(=O)CC[C@@H]12`, the concentration at half-maximal activity (AC50) in [1] was 1.39 µM (active); in experiment [3] it was 13.1 µM (active). Also, the call in [2], in experiment [4], in [5], in [6], in [7] and in experiment [8] was inactive. In addition, the compound was called inactive in experiment [9].
`O=C(O)C(F)(F)C(F)(F)C(F)(F)C(F)(F)C(F)(F)C(F)(F)C(F)(F)C(F)(F)F`: the half-maximal activity concentration (AC50) in experiment [1] was 58.6 µM (active); in experiment [2], 60.4 µM (active); in experiment [3] it was 85.4 µM (active); in experiment [4], 82.9 µM (active); in experiment [5], 78.6 µM (active); in experiment [7] it was 85.3 µM (active). Further, in [9], the AC50 was 56.9 µM (active). Moreover, the result in [6] and in [8] was inactive.
Consider `Oc1ccc(C(c2ccc(O)cc2)(C(F)(F)F)C(F)(F)F)cc1`, for which the call in experiment [1], in experiment [6], in experiment [7], in [8] and in experiment [9] was inactive. Moreover, the concentration at half-maximal activity (AC50) was 94.5 µM (active) in experiment [2]; 87.5 µM (active) in experiment [3]; 74.5 µM (active) in experiment [4]; 77.7 µM (active) in experiment [10]; 77 µM (active) in experiment [5]; 60.9 µM (active) and 100 µM (active) in experiment [6]. In addition, the AC50 in [7] was 65.1 µM (active); in experiment [8], 63 µM (active); in [9] it was 82.1 µM (active).
Consider `CC(C)(O)C(=O)Nc1ccc([N+](=O)[O-])c(C(F)(F)F)c1`, for which the call in experiment [1], in [3], in [4], in [5], in [6] and in [7] was inactive. Moreover, the result in experiment [8] and in [9] was inactive. Moreover, the values for the concentration at half-maximal activity (AC50) in [2] and in experiment [8] were 0.0309 µM (active) and 69.3 µM (active), respectively.
With `CCC(=O)O[C@H]1CC[C@H]2[C@@H]3CCC4=CC(=O)CC[C@]4(C)[C@H]3CC[C@]12C`, the compound was called inactive in experiment [1], in [2], in [4], in experiment [5], in experiment [6] and in experiment [7]. Further, the result in [8] and in [9] was inactive. The AC50 in experiment [3] was 5.32 µM (active); in [7], 70.4 µM (active); in experiment [8], 87.7 µM (active); in [9], 82 µM (active).
On to `CCOCCOC(C)=O`, for which the result in experiment [1], in experiment [2], in [3], in experiment [4], in experiment [10] and in experiment [5] was inactive. Also, the result in experiment [6], in experiment [7], in [8] and in experiment [9] was inactive.
On to `ClC1=C(Cl)[C@]2(Cl)[C@@H]3[C@@H](Cl)[C@H]4O[C@H]4[C@@H]3C1(Cl)C2(Cl)Cl`, for which the compound was classed as inactive in experiment [1], in [2], in experiment [4], in experiment [5], in [6] and in experiment [8]. In addition, the outcome in experiment [9] was inactive. The values for the concentration at half-maximal activity (AC50) in [3] and in experiment [7] were 2.1 µM (active) and 76.7 µM (active), respectively.
In the case of `CCCCCCCCCc1ccc(O)cc1`, the compound was classed as inactive in experiment [1], in [2], in [4], in [5], in experiment [6] and in experiment [7]. The outcome in experiment [8] and in experiment [9] was inactive. Besides, the concentration at half-maximal activity (AC50) was 32.5 µM (active) in experiment [3] and 151 µM (active) in experiment [6].
As for `ClC1=C(Cl)[C@]2(Cl)[C@@H]3[C@@H]4C[C@@H]([C@H]5O[C@@H]45)[C@@H]3[C@@]1(Cl)C2(Cl)Cl`, the AC50 in experiment [1] is 50 µM (active); in experiment [3] it was 1.65 µM (active); in experiment [10], 0.0249 µM (active). The result in experiment [2], in experiment [4], in [5], in [6], in [7] and in experiment [8] was inactive.
Regarding `CCC(C)(c1ccc(O)cc1)c1ccc(O)cc1`, the half-maximal activity concentration (AC50) is 87.3 µM (active) in experiment [1]; 87.1 µM (active) and 71 µM (active) in experiment [8]. Further, the call in [2], in experiment [3], in experiment [4], in experiment [10], in experiment [5] and in experiment [6] was inactive. The outcome in experiment [7] and in [9] was inactive.
Turning to `C=CC(=O)NCNC(=O)C=C`, the result in experiment [1], in experiment [2], in [3], in experiment [4], in [10] and in experiment [5] was inactive. For the same compound, the compound was classed as inactive in experiment [6], in experiment [7] and in experiment [9].
Turning to `CO/C=C(/C(=O)OC)c1ccccc1COc1cccc(C(F)(F)F)n1`, the AC50 in experiment [1] is 7.31 µM (active); in experiment [2] it was 10.1 µM (active); in experiment [3], 20.5 µM (active); in experiment [4] it was 22.2 µM (active); in experiment [5], 21.2 µM (active); in experiment [8], 2.77 µM (active). Besides, the result in experiment [10], in experiment [6], in [7] and in [9] was inactive.
For the compound `Cc1ccccc1[N+](=O)[O-]`, the call in [1], in experiment [2], in experiment [3], in experiment [4], in [10] and in experiment [5] was inactive. Moreover, the outcome in experiment [6], in [7], in [8] and in experiment [9] was inactive.
On to `CN(C)CCO`, for which the result in [1], in experiment [2], in experiment [3], in experiment [4], in experiment [5] and in [6] was inactive. Moreover, the compound was called inactive in experiment [7], in experiment [8] and in [9].
